From PubChem BioAssay
RPL19A TOR yeast – modulators of TOR pathway RPL19A-GFP in S. cerevisiae | S. cerevisiae RPL19A-GFP strain, flow cytometry, 3 h; hits give low values | percent response vs DMSO, % at 10 µM | 0.3% of 330,000 active | AID 2025;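 active = percent response vs DMSO below 50%; inconclusive = fewer than 70 events counted for the yeast strain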;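 note: median channel GFP fluorescence of the barcoded RPL19A-GFP strain; ratio of sample median GFP to plate DMSO average so 100% = DMSO; lower means less RPL19A-GFP as with rapamycin TOR inhibition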
LAP4 TOR yeast – alters LAP4-GFP fluorescence in TOR pathway yeast screen. S. cerevisiae LAP4-GFP multiplex, flow cytometry GFP, 3 h; median GFP as percent of DMSO wells. GFP response vs DMSO, % at 10 µM. 0.34% of 320,000 active;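 active = GFP response vs DMSO above a set limit, about the screen mean plus 3 SD, cut at about 150% in these data; inconclusive = under 70 cell events counted for the yeast strain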
AGP1 TOR yeast – modulators of TOR pathway AGP1-GFP in S. cerevisiae; S. cerevisiae AGP1-GFP multiplex flow cytometry, 3 h; GFP as percent of DMSO wells; GFP response vs DMSO, % at 10 µM; 0.02% of 320,000 active; AID 2066;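 active = GFP response relative to DMSO above a set limit, near screen average plus 3 SD, cut at about 150% in these data; inconclusive = fewer than 70 cells counted for the yeast strain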;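 note: median GFP channel fluorescence of the gated AGP1 strain per well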
CIT2 TOR yeast – alters CIT2-GFP fluorescence in TOR pathway yeast screen; GFP response vs DMSO, % at 10 µM; S. cerevisiae CIT2-GFP strain, flow cytometry, 3 h; 100 means same as DMSO wells; 0.065% of 320,000 active;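 active = GFP response relative to DMSO above a set limit, near the screen mean plus 3 SD, cut at about 150% in these data; inconclusive = Fewer than 70 cells measured for a yeast strain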;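 note: ratio of well median GFP fluorescence to mean of DMSO wells on the plate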
MEP2-GFP yeast – modulators of TOR pathway MEP2-GFP in S. cerevisiae; S. cerevisiae MEP2-GFP strain, flow cytometry GFP, 3 h; 100% = DMSO control level; GFP response vs DMSO, % at 10 µM; 0.51% of 330,000 active; AID 2016;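 active = GFP response versus DMSO above a set limit, roughly screen mean plus 3 SD, cut at about 180% in these data; inconclusive = fewer than 70 cells counted for a yeast strain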;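 note: median GFP fluorescence of the barcode-gated MEP2-GFP cells per well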
* hit, by the source's call; ? = inconclusive; nt = not tested or not shown; + = active, no number; [ ] = dose if it differs, or a comment. Compounds with a hit are over-represented: about 0.89% of the library has one in this group of screens.

SMILES | RPL19A TOR yeast | LAP4 TOR yeast | AGP1 TOR yeast | CIT2 TOR yeast | MEP2-GFP yeast
CC(C)(C)C(=O)/C(=C/c1ccc(Cl)cc1)n1cncn1 | 116 | 109 | 108 | 117 | 110
COc1ccc(S(=O)(=O)n2[nH]c(=O)c(CCO)c2C)cc1 | 95 | 106 | 108 | 137 | 114
CC(C)[C@H](NC(=O)c1ccco1)C(=O)OCC(=O)Nc1ccc(Cl)c(S(=O)(=O)N(C)C)c1 | 21*[may fluoresce violet] | 59 | ? | ? | 178*[may fluoresce violet]
O=C(Nc1ccc2nc3n(c(=O)c2c1)CCCCC3)C(=O)N1CCN(c2ccccc2F)CC1 | 104 | 101 | 105 | 104 | 100
CC(=O)c1cc(C(=O)Nc2ccc(C(=O)O)cc2)oc1C | 50*[may fluoresce violet] | 111 | nt | ? | 545*[may fluoresce violet]
CCCCCN(C(=O)COC(=O)c1ccc(C)cc1)c1c(N)n(CCCC)c(=O)[nH]c1=O | 99 | 103 | 102 | 97 | 103
COC(=O)CCC(=O)OC1(C)C(=O)C2=CN(C(CO)CO)C(c3ccc(OC)cc3)=CC2=C(Br)C1=O (stereo unspecified) | 100 | 98 | 102 | 88 | 103
COC(=O)c1ccc(NC(=O)CS(=O)(=O)c2ccccc2)cc1 | 107 | 87 | 107 | 110 | 107
Cc1cc(C)n(C(=O)/C=C/c2cccs2)n1 | 54 | 86 | ? | ? | 211*[may fluoresce violet]
CC(=O)c1ccc(N2CCN(S(=O)(=O)c3cc4c(cc3C)NC(=O)CO4)CC2)cc1 | 99 | 102 | 103 | 105 | 105
CC(C)c1ccc(N2C(=O)CC(Sc3ncn[nH]3)C2=O)cc1 (stereo unspecified) | 98 | nt | 82 | 99 | 76
Nc1ccc(CC2SC(=O)NC2=O)cc1 (stereo unspecified) | 51 | 132 | ? | ? | 416*[may fluoresce violet]
COc1cccc(OC)c1OCCCCCCN1CCN(C)CC1 | 104 | 94 | 102 | 107 | 108
Cc1cccc(OCC(=O)Nc2ccc3c(C)cc(=O)oc3c2)c1 | 95 | 83 | 85 | 92 | 89
O=C(Cn1cc([N+](=O)[O-])cn1)NC1CCCCCC1 | 101 | 99 | 99 | 105 | 103
O=C(CSCCc1ccccn1)Nc1cccnc1 | 40*[may fluoresce violet] | ? | ? | ? | ?
COc1ccc(OCc2nnc(SCC(=O)N3CCCc4ccccc43)n2-c2ccc(C)cc2)cc1 | 66 | 96 | 21 | ? | 214*[may fluoresce violet]
COc1ccc(CCNC(=O)C2CCCN2S(=O)(=O)c2cccc3nsnc23)cc1OC (stereo unspecified) | 103 | 99 | 102 | 103 | 106
c1ccc(-c2nnnn2-c2ccccc2)cc1 | 105 | 91 | 101 | 104 | 107
N#CC(C#N)=C1C=C2C=C(N3CCCCC3)CCC2CC1 (stereo unspecified) | 217 | 712*[may fluoresce green] | 190*[may fluoresce green] | 631*[may fluoresce green] | 896*[may fluoresce green]
COc1cccc(NC(=O)c2ccc3c(c2)CCCC3)c1 | 77 | 174* | 84 | 57 | 77
O=C(O)c1ccc(N=Nc2c(O)ccc3ncccc23)cc1 | 74 | 69 | 37 | ? | +[may fluoresce violet]
CC(C)(C)n1nnnc1C(c1cccnc1)N1CCN(c2cccc(C(F)(F)F)c2)CC1 (stereo unspecified) | 90 | 107 | nt | 113 | 126
C[C@H](CO)N1C[C@H](C)[C@@H](CN(C)S(=O)(=O)c2ccc(F)cc2)Oc2c(NS(=O)(=O)c3ccccc3)cccc2C1=O | 104 | 111 | 105 | 91 | 102
O=C(/C=C/c1ccc(F)cc1)NC(=S)Nc1ccccc1 | 101 | 92 | 91 | 92 | 109
CC1=CC2=NC(=O)CC(C)(C(=O)N(CC(=O)NC3CCCC3)c3ccccc3C)N2C=C1 (stereo unspecified) | 95 | 101 | 100 | 88 | 103
CC(C)(Oc1ccc(Cl)cc1)C(=O)NCc1ccc(S(N)(=O)=O)cc1 | 52 | 68 | 16 | ? | 244*[may fluoresce violet]
